# Screens from PubChem.
# Compounds with a hit are over-represented: about 3% of the library has one in this group of screens.
# PAX8 inh HTS = inhibitors of PAX8 transcriptional activity in RMG-I cells; RMG-I TPO-luciferase reporter, SteadyGlo, 24 h; inhibition, % at 12.6 µM; hit rate 1.2% among 360,000;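 active = mean replicate inhibition at least 60% with every replicate also reaching 60%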;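 note: luciferase light reporting Pax8 driven TPO promoter activity; plate controls were median of neutral control wells for no effect and mitoxantrone controls for full effect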
# Shn3 3UTR inh = reduces Shn3 3'UTR luciferase signal in osteoblasts; Clone20 osteoblast Shn3 3'UTR firefly luciferase, 24 h; inhibition, % at 12.5 µM; hit rate 0.52% among 360,000;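 active = mean inhibition of at least 75% with every replicate also reaching 75%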;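 note: 0% = median of neutral control wells and 100% = pilot-screen positive control compound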
# TRPM1 prom inh = reduces MITF-dependent TRPM1 promoter luciferase signal. SK-MEL-5 TRPM1 promoter luciferase, 24 h. inhibition, % at 12.5 µM. hit rate 0.83% among 330,000. AID 488899;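 active = mean inhibition across replicates of 60% or more, whatever share of single replicates reaches that level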
# Peg3 promoter = inhibitors of Peg3 promoter; inhibition, % at 20 µM; hit rate 1.7% among 360,000; HeLa PEG-Prom luciferase reporter, luminescence, overnight;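 active = inhibition of at least 50% at 20 µM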
# EWS-Fli inh = inhibitors of EWS/Fli oncoprotein transcriptional activity; A673 NR0B1-luciferase reporter, viability-normalised; inhibition, % at 12.6 µM; hit rate 0.67% among 350,000;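 active = mean inhibition of at least 50% after viability correction, with every replicate also passing that limit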;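 note: firefly luciferase signal divided by Alamar Blue viability fluorescence both relative to DMSO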
# ABHD5 PLIN5 PPI = inhibitors of human ABHD5-perilipin-5 interaction; AID 602281; hit rate 0.78% among 360,000; Split G. princeps luciferase complementation, luminescence, 4 h; Q00G26+Q8WTS1; inhibition, % at 4 µM;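 active = inhibition above the mean inhibition across every tested compound plus 3 SD, cut at about 22% in these data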;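 note: 0% = DMSO only wells and the 100% control is not disclosed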
# Target sequence (Q00G26 whole entry, looked up): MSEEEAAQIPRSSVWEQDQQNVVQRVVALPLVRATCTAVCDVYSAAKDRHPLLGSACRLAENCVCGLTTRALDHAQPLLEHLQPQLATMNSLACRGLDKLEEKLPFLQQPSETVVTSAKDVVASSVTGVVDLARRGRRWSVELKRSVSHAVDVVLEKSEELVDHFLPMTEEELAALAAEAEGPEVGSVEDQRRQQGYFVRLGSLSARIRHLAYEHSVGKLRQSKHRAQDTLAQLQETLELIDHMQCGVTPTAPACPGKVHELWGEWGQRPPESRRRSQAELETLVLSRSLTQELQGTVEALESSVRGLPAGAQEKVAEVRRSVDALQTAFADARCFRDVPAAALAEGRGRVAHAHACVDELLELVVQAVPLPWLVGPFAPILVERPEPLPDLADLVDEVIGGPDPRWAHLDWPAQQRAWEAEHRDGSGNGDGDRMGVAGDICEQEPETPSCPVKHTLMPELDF
# Target sequence (Q8WTS1 whole entry, looked up): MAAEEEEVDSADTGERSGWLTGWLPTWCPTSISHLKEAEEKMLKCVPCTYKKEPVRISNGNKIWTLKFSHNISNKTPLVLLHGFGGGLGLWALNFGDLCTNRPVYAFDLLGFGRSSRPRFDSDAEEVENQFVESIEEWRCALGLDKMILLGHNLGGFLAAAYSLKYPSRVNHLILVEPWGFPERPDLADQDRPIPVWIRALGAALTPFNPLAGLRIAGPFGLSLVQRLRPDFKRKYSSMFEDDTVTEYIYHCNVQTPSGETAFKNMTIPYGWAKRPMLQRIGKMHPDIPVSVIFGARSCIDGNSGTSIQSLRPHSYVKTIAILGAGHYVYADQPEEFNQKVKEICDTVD
# ABHD5-PLIN5 conf = ABHD5-PLIN5 interaction inhibition, confirmed. shares compounds with ABHD5 PLIN5 PPI. biochemical ABHD5-PLIN5 interaction, luminescence. inhibition, % at 4 µM. hit rate 67% among 2,200; in the data active = inhibition above about 23%;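 note: 0% = DMSO vehicle wells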
# HNF4 counter = active in HNF4 split-luciferase counter-screen for ABHD5-PLIN5 inhibitors | shares compounds with ABHD5 PLIN5 PPI | HNF4 dimerization, luminescence, biochemical | inhibition, % at 4 µM | hit rate 77% among 2,200 | AID 651674;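 active = mean inhibition across replicate wells exceeding the computed hit threshold, cut at about 13% in these data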;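 note: light from luciferase halves that rejoin when HNF4 fusion proteins dimerize; 0% = DMSO only wells and the 100% control is not given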
# The depositor's hits bear a star; x = not tested or not shown.
SMILES,PAX8 inh HTS,Shn3 3UTR inh,TRPM1 prom inh,Peg3 promoter,EWS-Fli inh,ABHD5 PLIN5 PPI,ABHD5-PLIN5 conf,HNF4 counter
Cc1nnnn1/C(=C\c1ccccc1)C(=O)OCC(=O)Nc1ccc(Cl)cc1F,7,-13,51,98*,45,68*,92*,85*
CCC1=Nc2cc(C(=O)NCCN3CCOCC3)ccc2Sc2ccc(C)cc21,-4,3,-4,7,6,6,x,x
Cc1cccc(-c2noc(CCC(=O)NCc3ccco3)n2)c1,x,-10,3,-15,-20,-6,x,x
COc1ccc(/C=C2\CC/C(=C\c3ccc(OC)c(OC)c3)C2=O)cc1OC,9,-37,24,-122,-23,31*,58*,44*
CC(C)(C)NC(=O)C(c1ccnc2ccccc12)n1c(=O)c(-c2ccco2)nc2ccccc21 (stereo not given),4,x,x,x,8,58*,42*,7
Cc1ccc(/C=C2/Sc3ccc(C(=O)N4CCN(C)CC4)cc3NC2=O)cc1,-2,5,-25,25,-27,16,x,x
C[C@@H]1CN([C@H](C)CO)C(=O)c2cc(C#Cc3ccccc3F)cnc2O[C@@H]1CN(C)C(=O)Cc1ccccc1,x,x,x,x,-6,x,x,x
CC(C)(C)NC(=O)C(c1ccccc1)n1c(=O)c(-c2ccco2)nc2ccccc21 (stereo not given),7,x,x,x,8,75*,77*,26*
O=C(O)Cc1c[nH]c2ccccc12,x,-2,x,-3,8,9,x,x
C=C(CCC(=O)c1ccccc1)C(=O)c1ccccc1,16,69,2,63*,13,32*,68*,67*
COc1ccccc1-c1cn(CC[C@H]2CC[C@H](NC(=O)C3CCCCC3)[C@@H](CO)O2)nn1,17,x,x,x,6,x,x,x
O=C(OCCNc1nc(-c2ccccc2)nc2ccccc12)c1cccnc1,31,81,-17,21,2,9,x,x
C[C@H]1CCCCO[C@@H](CN(C)S(=O)(=O)c2cccs2)[C@@H](C)CN([C@@H](C)CO)C(=O)c2cc(NC(=O)Nc3ccc(C(F)(F)F)cc3)ccc2O1,59,x,x,x,2,x,x,x
Cc1ccccc1NC(=O)c1nc(S(C)(=O)=O)ncc1Cl,18,97*,28,105*,74*,38*,59*,85*
COc1ccc(OC)c2c1C(=O)C(Cl)=C(Cl)C2=O,100*,x,88*,107*,45,93*,104*,111*
C[C@H]1CN([C@@H](C)CO)C(=O)c2cccc(NS(=O)(=O)c3ccc(F)cc3)c2O[C@@H]1CN(C)Cc1ccc(-c2ccccc2)cc1,7,x,x,x,30,x,x,x
O=c1[nH]c(CN2CCN(c3ccccc3O)CC2)nc2scc(-c3ccccc3Cl)c12,22,33,12,33,15,2,x,x
COc1ccc(NS(=O)(=O)c2ccc(C)c(C(=O)NCCCN3CCCC3=O)c2)cc1,0,6,x,-5,-1,23*,4,3
Cc1ccc(/C=C/C(=O)N2CC(=O)Nc3ccccc32)o1,7,-6,12,-27,-8,25*,20,30*
CCC(=O)OCCNc1cc(Sc2nc3ccccc3[nH]2)c2nonc2c1[N+](=O)[O-],45,96*,72*,92*,x,43*,63*,111*
COc1cc(/C=C/C(=O)c2cccc([N+](=O)[O-])c2)cc(OC)c1OC,-5,46,6,105*,23,30*,95*,92*
Cc1ccc(-c2c[n+](CC(=O)Nc3nc(-c4ccc(F)cc4)cs3)c3n2CCC3)cc1,19,-18,17,-22,4,25*,15,8
COc1ccc2c3c(n(C)c2c1)[C@H](CO)N(C(=O)Nc1cccc(F)c1)CC31CCN(Cc2nccs2)CC1,x,x,x,x,16,x,x,x
CNC[C@H]1OCCCC[C@H](C)Oc2ccc(NC(=O)Nc3ccc(OC)cc3)cc2C(=O)N([C@H](C)CO)C[C@H]1C,-15,x,x,x,-3,x,x,x
